Experimental data: PubChem BioAssay (Tox21)
Where “and” joins values, the source holds several entries; their conditions need not be identical. Identical values can stand only once. Results filed as inconclusive are left out. Where a call stands in place of a potency, no number is given. Values without a mark were called inactive. Calls of active or inactive are those of the source. Calls come from the whole dose curve; as a rule, active = well fitted inhibition curve with a large enough effect in the repeat runs; inconclusive = weak or mixed curves; inactive = no such curve, though single readings can be large or run the other way.
Note: nearly all actives have a fitted effect of over 50% in size.
Potency is the fitted concentration of half-maximal effect.

The compounds below were run against Cytochrome P450 2C9 (Homo sapiens) (UniProt P11712) (assay: Cytochrome P450 Family 2 Subfamily C Member 9 (CYP2C9) small molecule antagonists: luciferase reporter qHTS assay (AID 1671198)). Settings: P450-Glo CYP2C9 enzyme assay, luciferin luminescence; series mostly up to 115 µM.
Chain of Cytochrome P450 2C9 (Homo sapiens) (P11712 whole entry, looked up): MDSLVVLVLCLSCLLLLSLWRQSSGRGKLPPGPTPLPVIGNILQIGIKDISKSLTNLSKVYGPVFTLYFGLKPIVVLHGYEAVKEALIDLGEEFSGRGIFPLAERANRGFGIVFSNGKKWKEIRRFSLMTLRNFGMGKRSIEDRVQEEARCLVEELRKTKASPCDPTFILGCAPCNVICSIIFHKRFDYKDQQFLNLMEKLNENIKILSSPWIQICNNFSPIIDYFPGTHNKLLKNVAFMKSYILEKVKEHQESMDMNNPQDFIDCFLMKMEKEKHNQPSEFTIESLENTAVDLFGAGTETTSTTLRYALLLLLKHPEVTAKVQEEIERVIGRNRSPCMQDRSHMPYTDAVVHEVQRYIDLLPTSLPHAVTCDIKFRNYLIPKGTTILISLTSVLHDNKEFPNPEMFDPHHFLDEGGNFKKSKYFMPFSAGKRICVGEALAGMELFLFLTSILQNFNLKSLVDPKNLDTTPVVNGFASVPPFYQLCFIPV
Outline: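 P450-Glo proluciferin substrate with CYP2C9 enzyme; 10 min RT preincubation, then NADPH regeneration 1 h at 37C; luciferin detection reagent 20 min RT, luminescence in relative luminescence units.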
For `COc1cccc(C=O)c1`, the Potency was “inactive”.
In the case of `CC[C@H](O)C(C[C@H](C)N(C)C)(c1ccccc1)c1ccccc1`, the Potency is reported as “inactive”.
In the case of `CCc1ccc(C2CCNCC2)cc1`, the Potency is reported as “inactive”.
For `CCN[C@@H](C)Cc1cccc(C(F)(F)F)c1`, the Potency was “inactive”.
`CCOC(=O)N(C)N=O` was tested, and the Potency was “inactive”.
`CCN(CCO)CCn1c(Cc2ccccc2)nc2c1c(=O)n(C)c(=O)n2C` was tested, and the Potency was “inactive”.
In the case of `CCCCCCCCBr`, the Potency is reported as “inactive”.
For `O=C(Cl)OCc1ccccc1`, the Potency was “inactive”.
In the case of `CS(=O)(=O)c1ccc(C(=O)C2C(=O)CCCC2=O)c(Cl)c1COCC(F)(F)F`, the Potency is reported as 6.33 µM (active).
For `CC(C)[N+](C)(CCC(C(N)=O)(c1ccccc1)c1ccccc1)C(C)C`, the Potency was 38.9 µM (active).
In the case of `CC(Cc1ccccc1)NCCCCl` (configuration not stated), the Potency is reported as “inactive”.
For `NCC1(CC(=O)O)CCCCC1`, the Potency was “inactive”.
In the case of `C[C@H]1CCCC(=O)CCC/C=C/c2cc(O)cc(O)c2C(=O)O1`, the Potency is reported as 4.84 µM (active) and 7.34 µM (active).
For `CCN1CCCC1CNC(=O)C(O)(c1ccccc1)c1ccccc1` (configuration not stated), the Potency was “inactive”.
With `O=c1[nH]oc2c1CCNC2` the Potency was “inactive”.
Work on `Cc1ccc2c(c1)C1CN(C)CCC1N2` (configuration not stated) yielded an activity change, negative = inhibition of 0.693% [at 23.6 µM].
With `CC(C)(C)C(=O)C(Cl)Cl` the Potency was “inactive”.
For `CCNc1nc(NCC)nc(SC)n1`, the Potency was “inactive”.
In the case of `Cc1ccc2cc(C)ccc2c1`, the Potency is reported as “inactive”.
`Nc1c(Cl)c(F)nc(OCC(=O)O)c1Cl` was tested, and the Potency was “inactive”.
For `CNC(=O)Oc1cc(C)c(N(C)C)c(C)c1`, the Potency was “inactive”.
In the case of `CCOP(=S)(OCC)Oc1ccc(Cl)cc1Cl`, the Potency is reported as 3.56 µM (active).
In the case of `Cc1ccc(-c2nc3ccc(C)cn3c2CC(=O)N(C)C)cc1`, the Potency is reported as “inactive”.
In the case of `CCOC(=O)CCl`, the Potency is reported as “inactive”.
With `Cl/C=C/CCl` the Potency was “inactive”.
`CC(=O)CN(CC(C)=O)N=O` was tested, and the Potency was “inactive”.
In the case of `Oc1ccc(Cc2ccc(O)cc2)cc1`, the Potency is reported as “inactive”.
`Clc1ccc(C(Cl)(Cl)Cl)cn1` was tested, and the Potency was “inactive”.
`C=CC(=O)OCCN(C)C` was tested, and the Potency was “inactive”.

What follows are compounds tested against Cytochrome P450 1A2 (Homo sapiens) (UniProt P05177) (assay: Cytochrome P450 Family 1 Subfamily A Member 2 (CYP1A2) small molecule antagonists: luciferase reporter qHTS assay (AID 1671199)). Settings: P450-Glo CYP1A2 enzyme, luciferin luminescence, 1 h; series mostly up to 115 µM.
Chain of Cytochrome P450 1A2 (Homo sapiens) (P05177 whole entry, looked up): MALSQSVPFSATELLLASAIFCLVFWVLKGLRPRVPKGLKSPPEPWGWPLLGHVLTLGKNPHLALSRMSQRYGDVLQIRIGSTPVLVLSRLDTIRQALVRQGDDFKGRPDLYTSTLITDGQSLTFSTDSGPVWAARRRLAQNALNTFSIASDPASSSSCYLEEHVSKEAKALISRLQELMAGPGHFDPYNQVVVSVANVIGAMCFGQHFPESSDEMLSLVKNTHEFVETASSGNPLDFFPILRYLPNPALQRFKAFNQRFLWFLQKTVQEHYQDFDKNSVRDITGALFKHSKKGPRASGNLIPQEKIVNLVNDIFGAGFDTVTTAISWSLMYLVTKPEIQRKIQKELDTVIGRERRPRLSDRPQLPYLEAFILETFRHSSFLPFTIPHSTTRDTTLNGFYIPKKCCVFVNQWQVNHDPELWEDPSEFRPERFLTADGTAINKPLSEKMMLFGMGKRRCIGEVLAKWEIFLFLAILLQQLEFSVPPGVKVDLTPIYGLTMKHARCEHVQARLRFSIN
Outline: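 Quantitative high-throughput format using the P450-Glo CYP1A2 system. Reaction initiated by NADPH regeneration solution, 1 h at room temperature, then stopped with detection reagent; luminescence measured 20 min later.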
In the case of `COC(=O)[C@@H](N)CCCN/C(N)=N/[N+](=O)[O-]`, the Potency is reported as “inactive”.
`COc1cccc(C=O)c1` was tested, and the Potency was 39.9 µM (active).
In the case of `CC[C@H](O)C(C[C@H](C)N(C)C)(c1ccccc1)c1ccccc1`, the Potency is reported as “inactive”.
For `CCc1ccc(C2CCNCC2)cc1`, the Potency was “inactive”.
In the case of `CCN(CCO)CCn1c(Cc2ccccc2)nc2c1c(=O)n(C)c(=O)n2C`, the Potency is reported as “inactive”.
With `NNC(N)=O` the Potency was 36.5 µM (active).
In the case of `CS(=O)(=O)c1ccc(C(=O)C2C(=O)CCCC2=O)c(Cl)c1COCC(F)(F)F`, the Potency is reported as “inactive”.
With `CC(Cc1ccccc1)NCCCCl` (configuration not stated) the Potency was “inactive”.
In the case of `NCC1(CC(=O)O)CCCCC1`, the Potency is reported as “inactive”.
For `C[C@H]1CCCC(=O)CCC/C=C/c2cc(O)cc(O)c2C(=O)O1`, the Potency was 21.6 µM (active) and 13.1 µM (active).
With `CCN1CCCC1CNC(=O)C(O)(c1ccccc1)c1ccccc1` (configuration not stated) the Potency was “inactive”.
In the case of `O=c1[nH]oc2c1CCNC2`, the Potency is reported as “inactive”.
`CCNc1nc(NCC)nc(SC)n1` was tested, and the Potency was 10 µM (active).
With `CNC(=O)Oc1cc(C)c(N(C)C)c(C)c1` the Potency was 10 µM (active).
With `CCOP(=S)(OCC)Oc1ccc(Cl)cc1Cl` the Potency was 2.83 µM (active).
`Cc1ccc(-c2nc3ccc(C)cn3c2CC(=O)N(C)C)cc1` was tested, and the Potency was 27.5 µM (active).
With `CC(C)(C1CCC(O)CC1)C1CCC(O)CC1` (configuration not stated) the Potency was “inactive”.
`C[C@H](CN1CCOCC1)C(C(=O)N1CCCC1)(c1ccccc1)c1ccccc1` was tested, and the Potency was “inactive”.
For `CCOC(=O)CCl`, the Potency was “inactive”.
With `C[C@H](N)C(=O)c1ccccc1` the Potency was 53.1 µM (active).
With `CCOC(=O)c1ncn2c1CN(C)C(=O)c1c(I)cccc1-2` the Potency was “inactive”.
`Clc1ccc(C(Cl)(Cl)Cl)cn1` was tested, and the Potency was 7.96 µM (active).
In the case of `C=CC(=O)OCCN(C)C`, the Potency is reported as “inactive”.
